The results in this text go back to PubChem BioAssay.

In assay [1] the target is Cell division control protein 42 homolog (Homo sapiens) (UniProt P60953). The assay is described as follows: activated mutant Cdc42 GTP-binding inhibitors, dose response, biochemical, multiplex bead flow cytometry, Bodipy-FL-GTP (AID 1333;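 active = fitted half-maximal concentration within the tested dose range, moderate curve steepness, a statistically real signal drop, and little compound fluorescence or tag-binding interference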).
The target is the same in assay [2]. The assay is described as follows: wildtype Cdc42 GTP-binding inhibitors, dose response, biochemical, multiplex bead flow cytometry, Bodipy-FL-GTP (AID 1334;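 active = fitted half-maximal concentration within the tested range, moderate curve steepness, significant signal drop, and little compound fluorescence or bead-linkage interference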). Conditions: bead-based flow cytometry, Bodipy-FL-GTP binding to GST-Cdc42; at 100 µM (top of the series) unless noted. A general note: Flow cytometry measures light scatter and fluorescence of single cells or particles in a stream.

Assay [3] addresses GTPase HRas (Homo sapiens) (UniProt P01112). Briefly: inhibitors of GTP binding to wildtype Ras, dose response, biochemical, multiplex bead flow cytometry (AID 1335;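 active = fitted half-maximal concentration within 10 nM to 100 µM, steepness 0.5 to 2, significant signal drop, low assay interference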). To be noted: bead-based flow cytometry, Bodipy-GTP binding to GST-Ras; at 100 µM (top of the series) unless noted.
Assay [4] deals with Ras-related protein Rab-7a (dog), GTP binding. The assay is described as follows: Rab7 GTP binding inhibitors, potency, dose response, biochemical, wildtype, multiplex bead flow cytometry (AID 1336).
Assay [5] has as its target Ras-related C3 botulinum toxin substrate 1 (Homo sapiens) (UniProt P63000). Briefly: wildtype Rac1 GTP binding inhibitors, dose response, biochemical, multiplex bead flow cytometry (AID 1340;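 active = dose curve with midpoint inside tested range, moderate steepness, plateau gap beyond fit error, low compound glow and bead-link interference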). Conditions: GST-Rac1 beads, Bodipy-FL-GTP binding; at 100 µM (top of the series) unless noted.
In assay [6] the target is GTPase HRas (Homo sapiens) (UniProt P01112). The assay is described as follows: activated Ras mutant GTP binding inhibitors, dose response, biochemical, multiplex bead flow cytometry (AID 1341;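 active = dose-response curve with midpoint inside the tested range, moderate steepness, significant amplitude and little compound fluorescence or bead-attachment interference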;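 also: GST-tagged constitutively activated Ras mutant immobilized on beads and multiplexed with other GTPases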).

For part of these data: Measured potencies and affinities stand elsewhere. Activity calls are given as the source filed them. Unless noted, no rule for the calls is given here.

Sequence of GTPase HRas (Homo sapiens) (P01112 whole entry, looked up): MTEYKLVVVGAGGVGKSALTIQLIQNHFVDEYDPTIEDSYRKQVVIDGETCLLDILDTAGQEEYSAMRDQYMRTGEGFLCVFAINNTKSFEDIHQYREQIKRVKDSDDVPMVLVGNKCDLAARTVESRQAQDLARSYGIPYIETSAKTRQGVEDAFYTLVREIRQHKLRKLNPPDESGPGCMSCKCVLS
Sequence of Cell division control protein 42 homolog (Homo sapiens) (P60953 whole entry, looked up): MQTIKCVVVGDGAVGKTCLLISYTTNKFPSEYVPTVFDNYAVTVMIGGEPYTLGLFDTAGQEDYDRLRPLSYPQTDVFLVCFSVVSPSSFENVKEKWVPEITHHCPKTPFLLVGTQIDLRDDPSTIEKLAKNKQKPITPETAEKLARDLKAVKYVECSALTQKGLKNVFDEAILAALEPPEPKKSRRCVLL

With `COc1cc(/C=C(/C#N)c2nc3ccccc3[nH]2)ccc1OCc1ccc(C(=O)O)o1`, the compound was called inactive in assay [1], in assay [4] and in assay [6]. In addition, the fluorescence, percent of control (lower = inhibition) in assay [2] stood at 21.9%. For the same compound, the GTP binding, percent of control in assay [3] was 59.6%. This compound also returned a GTP binding signal, raw median fluorescence (lower = inhibition) (MCF (arbitrary fluorescence units)) in assay [5] of 116.
As for `O=C(O)c1cc2ccccc2nc1OCc1ccccc1`, the result in assay [1], in assay [4] and in assay [6] was inactive. In assay [2], the fluorescence, percent of control (lower = inhibition) was 49.1%. Further, the GTP binding, percent of control in assay [3] is 200%. In assay [5], this compound showed a GTP binding signal, raw median fluorescence (lower = inhibition) (MCF (arbitrary fluorescence units)) of 46.4.
`Cc1cc2nc3c(=O)[nH]c(=O)[nH]c3nc2c([N+](=O)[O-])c1N`: the result in assay [1], in assay [4] and in assay [6] was inactive. In addition, the fluorescence, percent of control (lower = inhibition) in assay [2] came out at 35%. The compound further came in with a GTP binding, percent of control in assay [3] of 75.6%. For the same compound, the GTP binding signal, raw median fluorescence (lower = inhibition) (MCF (arbitrary fluorescence units)) in assay [5] was 192.
Turning to `COc1ccc2[nH]c3nc(SCC(=O)Nc4ccc5c(c4)OCO5)nnc3c2c1`, the outcome in assay [1], in assay [4] and in assay [6] was inactive. Besides, the fluorescence, percent of control (lower = inhibition) in assay [2] was 70.4%. In assay [3], the GTP binding, percent of control is 150%. In addition, in assay [5], the GTP binding signal, raw median fluorescence (lower = inhibition) (MCF (arbitrary fluorescence units)) was determined as 164.
With `CCN(CC)c1ccc(/C=C(\C#N)c2nc(-c3cccs3)c(NC(C)=O)s2)cc1`, the compound was called inactive in assay [1], in assay [4] and in assay [6]. For the same compound, the fluorescence, percent of control (lower = inhibition) in assay [2] came out at 99.5%. The compound further gave a GTP binding, percent of control in assay [3] of 114%. In addition, the GTP binding signal, raw median fluorescence (lower = inhibition) (MCF (arbitrary fluorescence units)) in assay [5] came to 0.
For `Cc1cc(-c2nnc3n2N=C(c2ccc(-c4ccccc4)cc2)CS3)n[nH]1`, the result in assay [1], in assay [4] and in assay [6] was inactive. In addition, the fluorescence, percent of control (lower = inhibition) in assay [2] was 31.3%. This compound also had a GTP binding, percent of control in assay [3] of 72.4%. In addition, in assay [5], the GTP binding signal, raw median fluorescence (lower = inhibition) (MCF (arbitrary fluorescence units)) came out at 172.
In the case of `CCOc1cccc(Nc2cc3n(c(=O)n2)CCc2cc(OC)c(OC)cc2-3)c1`, the call in assay [1], in assay [4] and in assay [6] was inactive. Moreover, in assay [2], the fluorescence, percent of control (lower = inhibition) was found to be 32%. For the same compound, the GTP binding, percent of control in assay [3] was found to be 71.9%. For the same compound, in assay [5], the GTP binding signal, raw median fluorescence (lower = inhibition) (MCF (arbitrary fluorescence units)) was found to be 186.
Turning to `O=C(O)c1ccc(CSCc2ccccc2)o1`, the outcome in assay [1], in assay [4] and in assay [6] was inactive. For the same compound, the fluorescence, percent of control (lower = inhibition) in assay [2] worked out at 62.4%. This compound also yielded a GTP binding, percent of control in assay [3] of 91.5%. Besides, the GTP binding signal, raw median fluorescence (lower = inhibition) (MCF (arbitrary fluorescence units)) in assay [5] is 41.9.
In the case of `CCOC(=O)c1ccc2ncc(-c3ccccc3)nc2c1`, the compound was called inactive in assay [1], in assay [4] and in assay [6]. In assay [2], the fluorescence, percent of control (lower = inhibition) turned out to be 33.5%. This compound displayed a GTP binding, percent of control in assay [3] of 79.4%. Further, the GTP binding signal, raw median fluorescence (lower = inhibition) (MCF (arbitrary fluorescence units)) in assay [5] was 259.
For the compound `C=CCN1C(=O)/C(=C/C=C2/N(CC)c3ccc(S(=O)(=O)N(C)C)cc3N2CC)SC1=S`, the call in assay [1], in assay [4] and in assay [6] was inactive. Further, in assay [2], the fluorescence, percent of control (lower = inhibition) stood at 56.2%. In assay [3], this compound came in with a GTP binding, percent of control of 88.4%. In addition, the GTP binding signal, raw median fluorescence (lower = inhibition) (MCF (arbitrary fluorescence units)) in assay [5] came out at 215.
Take `O=C(CSc1ncnc2scc(-c3ccccc3)c12)N1CCN(Cc2ccc3c(c2)OCO3)CC1`: the result in assay [1], in assay [4] and in assay [6] was inactive. Also, the fluorescence, percent of control (lower = inhibition) in assay [2] was determined as 45.2%. In addition, the GTP binding, percent of control in assay [3] is 63.6%. This compound also yielded a GTP binding signal, raw median fluorescence (lower = inhibition) (MCF (arbitrary fluorescence units)) in assay [5] of 196.
On to `Cc1nnc(OC(C)C)c2nn(-c3ccccc3F)c(C)c12`, for which the outcome in assay [1], in assay [4] and in assay [6] was inactive. Besides, the fluorescence, percent of control (lower = inhibition) in assay [2] stood at 55.1%. This compound also came in with a GTP binding, percent of control in assay [3] of 69.3%. Moreover, the GTP binding signal, raw median fluorescence (lower = inhibition) (MCF (arbitrary fluorescence units)) in assay [5] was determined as 0.
`COC(=O)c1c(N2C(=O)[C@H]3[C@@H](C2=O)[C@]2(C(=O)Nc4c(C)cc(C)cc42)N2CCC[C@@H]32)sc(C)c1C`: the compound was classed as inactive in assay [1], in assay [4] and in assay [6]. Also, in assay [2], the fluorescence, percent of control (lower = inhibition) stood at 45.1%. The compound further returned a GTP binding, percent of control in assay [3] of 97.2%. In assay [5], this compound returned a GTP binding signal, raw median fluorescence (lower = inhibition) (MCF (arbitrary fluorescence units)) of 238.
`O=C(c1nn2c(C(F)(F)F)cc(-c3ccc(F)cc3)nc2c1Cl)N1CCOCC1`: the call in assay [1], in assay [4] and in assay [6] was inactive. In addition, the fluorescence, percent of control (lower = inhibition) in assay [2] came out at 48.9%. In assay [3], this compound had a GTP binding, percent of control of 62.6%. The GTP binding signal, raw median fluorescence (lower = inhibition) (MCF (arbitrary fluorescence units)) in assay [5] amounted to 189.
For `Cc1c2cc(O)c(=O)cc-2oc2cc(O)c(O)cc12`, the compound was classed as inactive in assay [1], in assay [4] and in assay [6]. The fluorescence, percent of control (lower = inhibition) in assay [2] worked out at 5290%. In assay [3], this compound had a GTP binding, percent of control of 5530%. For the same compound, in assay [5], the GTP binding signal, raw median fluorescence (lower = inhibition) (MCF (arbitrary fluorescence units)) came to 5510.
